Positions count from the first letter of the chain named. In all, about 24,000 sequences were measured (“enrichment r”: median about 0.99, highest 2% from about 3.7 on). This excerpt belongs to a sample that is enriched for the highest values.

The labels stand for the following.
T1: UNK ZnF1-3 (human, UniProt Q9C0B0 31-174)
T1 sequence: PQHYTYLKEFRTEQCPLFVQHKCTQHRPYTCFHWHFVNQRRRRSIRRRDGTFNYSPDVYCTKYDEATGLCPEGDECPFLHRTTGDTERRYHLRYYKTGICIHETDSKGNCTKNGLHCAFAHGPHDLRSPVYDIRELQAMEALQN

B1: chrX:77155053:77155054:+_ENSG00000131174_ENST00000481445|hu_hu|motif|central (ssRNA)
RNA: GGGAGUUCUACAGUCCGACGAUCCGAACUUGGAGACGAUUUAGUGCGCUUUUGACCAAGGGAAACAUCGUGAAGGUGAAGCGGGAACUGCGGCAAUACAGCUGCUGCUUUGGUGCCAAUUCGCUUCAGGUACCCUUGAAGUGACAACAGAGGAUUGAGCAUCA
B2: chr2:153237265:153237266:-_ENSMUSG00000061411_ENSMUST00000109784|mus_mus|mus_mus_mus_hu_False|18_58 (ssRNA)
RNA: GGGAGUUCUACAGUCCGACGAUCAAAAAAAAAAAAAAAAAAGUGUCCUUGUGCCCAAAGUCUCAGGUGCUUGGAGUGCAGCUAGAAACAGCUCUUUUGGAUCCCACCUCUUUCAAAAAACAGUGUAACCAACUGGUGAGGCAGCAACAGAGGAUUGAGCAUCA
B3: chr2:153237265:153237266:-_ENSMUSG00000061411_ENSMUST00000109784|mus_mus|mus_mus_mus_hu_False|18_18 (ssRNA)
RNA: B2 RNA with C78U, A79G
B4: chr2:153237265:153237266:-_ENSMUSG00000061411_ENSMUST00000109784|mus_mus|mus_mus_mus_hu_False|18_78 (ssRNA)
RNA: B2 RNA with G66A, C78U, A79G
B5: chr5:71490711:71490712:+_ENSG00000131711_ENST00000296755|hu_hu|motif|central (ssRNA)
RNA: GGGAGUUCUACAGUCCGACGAUCCACAGGAGUGGGCACCUGGCCAGUGAGAUCCUUUUGGGUGGCCAGUGGCUGCUUCAGAAAGUCGGGAUGUUUGAGCUUUUCCAACCCUUCCAGGAUGUUGUACUGGGUGCUGUUCCCAGGCAACAGAGGAUUGAGCAUCA
B6: chr2:153237265:153237266:-_ENSMUSG00000061411_ENSMUST00000109784|mus_mus|mus_mus_mus_hu_False|18_28 (ssRNA)
RNA: B2 RNA with C78U, A79G, A115G
B7: chr2:153237265:153237266:-_ENSMUSG00000061411_ENSMUST00000109784|mus_mus|mus_mus_mus_hu_False|1_18 (ssRNA)
RNA: B2 RNA with C78U, A79G, G137A, A138G, G140C, C141A, A142G
B8: chr11:46405157:46405158:+_ENSG00000110492_ENST00000395566|hu_hu|hu_hu_hu_mus_False|8_58 (ssRNA)
RNA: GGGAGUUCUACAGUCCGACGAUCCCCUCCCCACUUUGGGCACUUGGUGUGGGCGUGAGAGGACAGGCGUGAUUGACAAAGCUAACGGGAAGACAAAAGGCACUGGUGGGUUAUAUCUUGGGCCUGUGAGAGGGAGGGGCUCCGCAACAGAGGAUUGAGCAUCA
B9: 55264158_55264526_802_CDS_ENSMUSG00000022185_ENSMUST00000148754|mouse|control|control (ssRNA)
RNA: GGGAGUUCUACAGUCCGACGAUCGAUGGACCUCCGGGUUAAGGUAUCUCCUAAUGUUACUUUCUUUACUUCGUGCUCCACAGGUGGGGGCAAGGCAACCUCCACUGACACCUGGGGUGGCGCCGGCAGCUCGGCUUCAGGCUCCAACAGAGGAUUGAGCAUCA
B10: chrX:71549400:71549401:+_ENSMUSG00000019087_ENSMUST00000019231|mus_hu|mus_mus_mus_hu_False|18_48 (ssRNA)
RNA: GGGAGUUCUACAGUCCGACGAUCGCAGUAGGAAGAGGGAAGCUCUUCAGUCCAGUGCGCUGCAGGGUGGGAAAGCAACAACACGGAACCAAUACUCCCCUCAACCCCCCCACUGGCAUGUCACACAACAAUCUGGGUCAAAGACAACAGAGGAUUGAGCAUCA
B11: chr6:42636609:42636610:-_ENSMUSG00000036667_ENSMUST00000045054|mus_hu|FALSE|FALSE (ssRNA)
RNA: GGGAGUUCUACAGUCCGACGAUCGGCAUCAAUACAGUAAACCCCCAGGGAGUCUUUCACUUCUGGCUCAACCUUUGCAUCCACUCCAGAGCCCUCGAGGAUUUUGGCCAAAGGUGCCAGGGAUGGGUGUACACCAAUGGGAGCCAACAGAGGAUUGAGCAUCA
B12: chr2:153237265:153237266:-_ENSMUSG00000061411_ENSMUST00000109784|mus_mus|mus_mus_mus_hu_False|58_58 (ssRNA)
RNA: B2 RNA with A119C, C120A, G122A, U123A, G124U, U125G, A126U
B13: 113287723_113287843_2736_3pUTR_ENSG00000114999_ENST00000233336|human|control|control (ssRNA)
RNA: GGGAGUUCUACAGUCCGACGAUCCCUUUUUCAUUGUAAGUUCUCACAUCUCAUCAUGUUCAAGGAGGCAUUGAUUUUCUCCUCUUUUGUAAAAGUCUCACCUGACUGCAGAAAUGUUUUCUUGAGCCAAGUAGAAAUGAGGAACAACAGAGGAUUGAGCAUCA
B14: chr2:153237265:153237266:-_ENSMUSG00000061411_ENSMUST00000109784|mus_mus|mus_mus_mus_hu_False|28_28 (ssRNA)
RNA: B2 RNA with C78U, A79G, A115G, A119C, C120A, G122A, U123A, G124U, U125G, A126U
B15: chr2:153237265:153237266:-_ENSMUSG00000061411_ENSMUST00000109784|mus_mus|mus_mus_mus_hu_False|1_28 (ssRNA)
RNA: GGGAGUUCUACAGUCCGACGAUCAAAAAAAAAAAAAAAAAAGUGUCCUUGUGCCCAAAGUCUCAGGUGCUUGGAGUGUGGCUAGAAACAGCUCUUUUGGAUCCCACCUCUUUCAGAAACAAAAUGUACCAACUGGUAGGCAGGCAACAGAGGAUUGAGCAUCA
B16: chr2:153237265:153237266:-_ENSMUSG00000061411_ENSMUST00000109784|mus_mus|mus_mus_mus_hu_False|1_1 (ssRNA)
RNA: B15 RNA with G115A
B17: chr2:153237265:153237266:-_ENSMUSG00000061411_ENSMUST00000109784|mus_mus|mus_mus_mus_hu_False|28_58 (ssRNA)
RNA: B15 RNA with U78C, G79A, A137G, G138A, C140G, A141C, G142A
B18: chr2:153237265:153237266:-_ENSMUSG00000061411_ENSMUST00000109784|mus_hu|FALSE|FALSE (ssRNA)
RNA: B15 RNA with G115A, A137G, G138A, C140G, A141C, G142A
B19: chr18:65376317:65376318:+_ENSMUSG00000024589_ENSMUST00000163516|mus_mus|motif|central (ssRNA)
RNA: GGGAGUUCUACAGUCCGACGAUCUGCUAUACCAACAGAAAACUAUCCCUUUCCUAGGAAACACUAGACAGGCUCAUGUCCGGACGCGGCAGCUGCUUCUCUGGCACACUGAAAACACUCUGGGGUGGAGUGUGCAUACACAGACAACAGAGGAUUGAGCAUCA
B20: chr3:149686290:149686291:-_ENSG00000070087_ENST00000452853|perfect_dup|FALSE|FALSE (ssRNA)
RNA: GGGAGUUCUACAGUCCGACGAUCUCCAAGAGUCAAACCGUUGGUAAAGAAACCUUCCCGGUCUUUUCCUACAAUCAUAUCUAUUUCUACUGGCGUGAUGCUCUGGAAGACGCCCCCGGCCGUGGCUGCCCAGACGUAUUUGGCCAACAGAGGAUUGAGCAUCA
B21: 153895285_153895405_106_5pUTR_ENSG00000143614_ENST00000368655|human|control|control (ssRNA)
RNA: GGGAGUUCUACAGUCCGACGAUCGGCACAGGGGAUCCAGACCCUGCUGACGGGACUAGGGACGGGGGUAGGGGAGGGGGGCGGGCCGGACCGGGGCGGGCGGGCGGAGCAGACACUGCGGUACAGACGGGGGCAGCGGCGGCGCAACAGAGGAUUGAGCAUCA
B22: chr14:76904540:76904541:+_ENSMUSG00000022010_ENSMUST00000022587|mus_mus|FALSE|FALSE (ssRNA)
RNA: GGGAGUUCUACAGUCCGACGAUCAAAGAAAUGGAAAAAUGUCUCAGUUGGUAAACUCCUAGAUCCAUCGCCACUGGUCUACACCAUUGGGAUUUCAUGCAAUUGCAGCCAAAUUAAAAAAACAGCCCCGUGGAAAAAAAAGAGCAACAGAGGAUUGAGCAUCA

For the test, the target named is T1, UNK ZnF1-3. The experiment in a line: nsRBNS (natural sequence RNA bind-n-seq); RBNS binding buffer (assumed for nsRBNS): 25 mM Tris pH 7.5, 150 mM KCl, 3 mM MgCl2, 0.01% Triton X-100, 500 ug/ml BSA, 20 U/ml SUPERase-In, 4 C; UNK is unkempt and MSI1 is Musashi-1; names of the RNAs are library labels; protein concentration not given here; high values mean tight binding.
For the molecule B1, the binding signal stood at 0.887 enrichment R.

B2: the binding signal was 4.98 enrichment R.

As to B3, the binding signal stood at 5.16 enrichment R.

As for B4, the binding signal stood at 4.87 enrichment R.

Consider B5, for which the binding signal came to 1.1 enrichment R.

Consider B6, for which the binding signal amounted to 3.55 enrichment R.

The molecule B7 gave a binding signal of 6.33 enrichment R.

Take B8: the binding signal was determined as 3.13 enrichment R.

B9 displayed a binding signal of 0.664 enrichment R.

B10 returned a binding signal of 1.29 enrichment R.

B11: the binding signal was 1.69 enrichment R.

Regarding B12, the binding signal was found to be 4.5 enrichment R.

B13: the binding signal stood at 0.859 enrichment R.

For the molecule B14, the binding signal was found to be 3.18 enrichment R.

The molecule B15 registered a binding signal of 3.93 enrichment R.

Take B16: the binding signal turned out to be 6.8 enrichment R.

As for B17, the binding signal is 3.57 enrichment R.

As for B18, the binding signal worked out at 6.49 enrichment R.

Take B19: the binding signal worked out at 1.06 enrichment R.

Molecule B20 displayed a binding signal of 0.967 enrichment R.

B21 displayed a binding signal of 0.68 enrichment R.

In turn, B22 gave a binding signal of 3.35 enrichment R.
